Bioassay records from PubChem.
Rows were chosen to be rich in hits. Some 3.1% of all compounds tested hit in one or more screens of this group.
ERAP1 HTS inh = ERAP1 (human) enzyme inhibition | Q9NZ08 | recombinant ERAP1, Leu-AMC fluorescence, 60 min | inhibition, % at 10.7 µM | 340,000 compounds, 0.15% hits;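 active = mean replicate inhibition of at least 30%, or all replicates individually reaching that 30% level; inactive = mean below 30% and not every replicate reaching it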
FGF22 binding = shifts melting point of recombinant human FGF22; recombinant FGF22 thermal shift, SYPRO orange fluorescence; percent of sucrose octasulfate shift, DMSO zero; Q9HCT0; activity (Tm shift, normalised), % at 9.99 µM; 340,000 compounds, 1.5% hits;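 active = mean Tm shift, scaled 0 neutral to 100 positive control, at about 1.3% or above, every replicate too, limit read from the data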
Target sequence (Q9HCT0 whole entry, looked up): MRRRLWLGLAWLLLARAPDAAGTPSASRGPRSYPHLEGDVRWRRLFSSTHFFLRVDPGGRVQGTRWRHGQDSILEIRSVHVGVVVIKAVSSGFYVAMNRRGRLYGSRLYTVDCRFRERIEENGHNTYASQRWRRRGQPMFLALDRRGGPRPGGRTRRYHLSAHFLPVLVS
CASP6 VEID inh = caspase-6 (human) enzyme inhibition; P55212; purified caspase-6, Z-VEID-R110 cleavage fluorescence; inhibition, % at 12.5 µM; 350,000 compounds, 0.53% hits;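 active = mean inhibition across replicates at least about 35%, with every replicate also reaching that limit, limit read from the data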
SIRT5 block = inhibitors of human sirtuin-5 desuccinylase | inhibition, % at 15 µM | Purified SirT5, succinyl-peptide AMC, trypsin-coupled fluorescence | Q9NXA8 | AID 652115 | 330,000 compounds, 1.1% hits; in the data active = inhibition above about 15%
Target sequence (Q9NXA8 whole entry, looked up): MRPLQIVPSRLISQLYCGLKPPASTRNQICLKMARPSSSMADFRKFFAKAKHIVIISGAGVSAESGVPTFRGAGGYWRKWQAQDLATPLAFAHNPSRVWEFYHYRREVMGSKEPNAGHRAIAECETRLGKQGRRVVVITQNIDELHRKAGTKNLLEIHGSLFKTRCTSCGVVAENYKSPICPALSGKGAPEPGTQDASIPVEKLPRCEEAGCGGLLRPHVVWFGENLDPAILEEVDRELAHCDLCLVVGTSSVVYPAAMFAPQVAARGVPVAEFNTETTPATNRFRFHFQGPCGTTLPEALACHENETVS
Numbers stand for hits; i = inactive; nt = no result shown; ! = a repeat was not active.

SMILES	ERAP1 HTS inh	FGF22 binding	CASP6 VEID inh	SIRT5 block
CCOC(=O)c1cc(CC)sc1NC(=O)CC1SC(N)=NC1=O (stereo not given)	i	i	i	i
CCOc1ccc(C(=O)NCC(=O)OCC(=O)N2CCC(C)CC2)cc1	i	nt	i	i
COC(=O)C1=C(C)NC(=O)NC1c1ccco1 (stereo not given)	i	43.4	i	i
Cc1cccc(-c2ccc([C@@H]3[C@@H](CO)N4CCCCN(S(=O)(=O)c5cccc(C)c5)C[C@H]34)cc2)c1	i	i	i	i
CCCC(=O)Nc1ccc2c(c1)C(=O)N(C)C[C@H](OC)[C@@H](C)CN(S(=O)(=O)c1cn(C)cn1)[C@H](C)CO2	i	i	i	i
COc1ccc(S(=O)(=O)Nc2ccc3c(c2)C(=O)N([C@H](C)CO)C[C@H](C)[C@H](CN(C)S(=O)(=O)c2ccccc2)OCCCC[C@H](C)O3)cc1	i	i	i	17
COCCNC(=O)[C@@]1(C)C=C[C@@H](Cc2ccccc2)N1C(=O)c1ccccc1	i	i	i	i
Cc1ccc(NC(=O)c2cc([N+](=O)[O-])ccc2N2CCOCC2)cc1S(=O)(=O)N1CCOCC1	i	i	i	i
C[C@@H]1CN([C@@H](C)CO)C(=O)Cc2cc(NC(=O)Nc3ccccc3)ccc2O[C@@H]1CN(C)C(=O)Nc1cccc2ccccc12	i	i	i	i
COCCNc1nc(NCc2ccccc2OC)c2sccc2n1	i	i	i	i
COC(=O)C[C@H]1C[C@@H]2c3cc(NC(=O)CC4CC4)ccc3O[C@@H]2[C@H](CO)O1	i	i	i	i
C[C@@H]1CCCCO[C@H](CN(C)Cc2ccc3c(c2)OCO3)[C@H](C)CN([C@@H](C)CO)C(=O)c2cc(NC(=O)C3CCCCC3)ccc2O1	i	i	i	i
CC(C)CN1CCN(CCCOC(=O)Nc2cccc3ccccc23)CC1C (stereo not given)	i	44.2	i	nt
CCC(=O)N[C@@H]1C=C[C@@H](CC(=O)NCc2cc(F)cc(F)c2)O[C@@H]1CO	nt	i	nt	i
CO[C@@H]1CN(C)C(=O)c2ccc(NC(=O)C3CCCCC3)cc2OC[C@H](C)NC[C@@H]1C	i	i	i	i
Cc1cc(Cl)nc(Cl)c1C(=O)N1CCOCC1	i	i	i	22
COc1ccc(C(=O)N2CCN(S(=O)(=O)c3ccc(C)cc3C)CC2)cc1S(=O)(=O)N1CCOCC1	i	i	i	i
Cc1cc(C)c(S(=O)(=O)N2CCN(C(=O)c3cccs3)CC2)c(C)c1	i	43	i	i
CCCS(=O)(=O)N1CCn2c(nc3ccccc32)C1	i	i	i	15.4
NS(=O)(=O)c1ccc(CCNC(=O)CN2CCN(c3ccccc3O)CC2)cc1	i	44	i	i
C[C@@H]1CN([C@@H](C)CO)C(=O)c2cc(NC(=O)Cc3cn(C)c4ccccc34)ccc2O[C@@H]1CN(C)Cc1ccc(C(=O)Nc2ccccc2N)cc1	i	i	i	nt
CCC(=O)Nc1ccc2c(c1)C(=O)N(C)[C@@H]1CC[C@@H](CC(=O)NCC3CCCCC3)O[C@H]1CO2	i	i	i	i
COCC(=O)Nc1ccc2c(c1)[C@H]1C[C@H](CC(=O)NCC3CC3)O[C@H](CO)[C@H]1O2	i	i	i	i
COc1ccc(-c2cn(CC[C@@H]3CC[C@@H](NC(=O)Nc4ccc(F)cc4)[C@@H](CO)O3)nn2)cc1	i	nt	i	i
Cc1ccc(CN2C(=O)CCC2(C)c2nnnn2-c2c(C)cccc2C)cc1 (stereo not given)	i	i	i	16
SMILES	ERAP1 HTS inh	FGF22 binding	CASP6 VEID inh	SIRT5 block
COc1ccccc1-n1c(-c2ccccc2)c[n+]2c1CCc1ccccc1-2	i	i	i	112!
CCC(=O)Nc1ccc2c(c1)C(=O)N(C)C[C@H](OC)[C@@H](C)CN(C(=O)CC1CC1)[C@@H](C)CO2	i	i	nt	i
C[C@@H]1CN([C@H](C)CO)C(=O)c2cc(C#CCc3ccccc3)cnc2O[C@@H]1CN(C)Cc1ccccc1	i	i	i	i
CC(C)C(=O)Nc1cccc(COc2ccccc2CN(Cc2ccccc2)C(=O)OC(C)(C)C)c1	nt	i	i	18
O=C(c1cccnc1Cl)N1CCOCC1	i	44	i	i
CCOC(=O)c1nnn(CC(=O)Nc2ccccc2)c1C(=O)OCC	42.6	i	i	i
Cc1cc(S(=O)(=O)Nc2ccccc2C(=O)O)ccc1Cl	i	i	i	i
CO[C@@H]1CN(C)C(=O)c2cc(NC(=O)c3cccc(F)c3)ccc2OC[C@H](C)N(CC2CC2)C[C@@H]1C	i	i	i	i
COc1ccc(NC(=O)N[C@H]2CC[C@@H](CC(=O)NCc3ccccn3)O[C@@H]2CO)cc1	i	i	i	i
O=C(Nc1ccc2sccc2c1)c1cccc(N2C(=O)CCC2=O)c1	i	43	i	i
COc1cc(=O)[nH]c(SC(C)C(=O)Nc2cccc3ccccc23)n1 (stereo not given)	i	i	i	75
N#Cc1cccc(-c2ccc([C@@H]3[C@@H](CO)N4CCCCN(S(=O)(=O)c5ccccc5)C[C@@H]34)cc2)c1	nt	i	nt	i
O=C1CCCCC1Sc1nnc(-c2ccc3c(c2)OCO3)o1 (stereo not given)	i	43	i	i
Cc1ccc(/C=C2\C(=N)N3N=C(CC(=O)N4CCCCC4)SC3=NC2=O)cc1	i	i	i	i
Fc1ccc(Nc2ccnc(Nc3ccc(F)cc3)n2)cc1	i	i	i	i
COc1ccc(NC(=O)Nc2ccc3c(c2)C(=O)N([C@H](C)CO)C[C@H](C)[C@@H](CN(C)Cc2ccc(C(F)(F)F)cc2)O3)cc1	i	i	i	19.0
CO[C@@H]1CN(C)C(=O)c2ccc(NC(=O)C3CCCC3)cc2OC[C@@H](C)N(C)C[C@H]1C	i	i	i	i
Cn1c(N)c(N2CCCCC2)c(=O)n(CC(=O)Nc2cccc(C#N)c2)c1=O	i	43	i	nt
COc1ccc(CC(=O)NCc2nnc(SCc3ccc(C)cc3)n2C)cc1	i	43	i	i
CCC(=O)N1CC2(C1)[C@@H](c1ccccc1)[C@@H](CO)N2S(=O)(=O)Cc1ccccc1	i	i	i	i
CC1CCC(NC(=O)CN2C(=O)NC3(CCCCCC3)C2=O)CC1 (stereo not given)	i	i	i	16
CC(=O)c1cccc(-c2ccc3c(=O)[nH]c(Nc4ccccc4)cc3c2)c1	i	i	95	i
C[C@H](CO)N1C[C@H](C)[C@H](CN(C)Cc2ccccn2)Oc2ncc(C#CC(C)(C)O)cc2C1=O	i	i	i	i
Cc1c(NC(=O)CN2CCC(C(N)=O)CC2)cccc1[N+](=O)[O-]	i	43	i	i
CC(C)(C)C(=O)c1c(N)[nH]c(C(=O)c2ccccc2)c1-c1ccc(Br)cc1	i	i	i	20
CCCCCCNC(=O)c1ccc(Br)o1	i	i	i	32.2
COC(=O)C[C@@H]1CC[C@H]2[C@@H](COc3ccc(NC(=O)c4cnccn4)cc3C(=O)N2C)O1	i	i	i	i
O=C1NC2=C(C(=O)CCC2)C(c2cccc([N+](=O)[O-])c2)N1 (stereo not given)	i	i	38.5	i
